Assay outcomes: PubChem, National Center for Advancing Translational Sciences (NCATS)
Hits are enriched below; roughly 2.8% of the tested compounds scored in any of these assays.
Pol beta inh – DNA polymerase beta (human) inhibition. Pol beta primer extension/strand displacement, fluorescence kinetic. Potency, µM (doses to about 114 µM), actives largely listed as inhibitors. P06746. 1.3% of 340,000 active. AID 485314
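Kinetic readout of DNA synthesis with strand displacement by Pol beta. Compound and 10 nM enzyme sit 15 min at room temperature; 50 nM substrate starts the reaction, read immediately and at 10 min.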
FEN1 inhibitor – blocks human flap endonuclease 1. Recombinant FEN1 flap cleavage, fluorescence, 15 min. 0.35% of 390,000 active. AID 588795. Potency, µM (series often up to 114 µM), hits mostly inhibitors; also: nearly all actives have a fitted effect of over 65% in size
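Quantitative HTS format: each compound was titrated, incubated with 10 nM nuclease for 15 min at room temperature, then challenged with flap substrate at 50 nM final. Signal change over 15 min gave concentration–effect curves.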
PI5P4K alpha inh – inhibitors of human PI5P4K alpha; P48426; PI5P4Kalpha enzyme, ADP-Glo luminescence, 60 min; stronger effect = lower value; max response, %; 1.2% of 330,000 active; active = max response of -50% or lower; inconclusive = between -30% and -50%; inactive = -30% or higher; also: value at the top dose of about 77 µM
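ADP-Glo luminescence end-point after a 60 min room-temperature kinase reaction. PI5P4Kalpha and substrate in HEPES pH 7.4 buffer with EGTA, 0.1% CHAPS and 5% DMSO; ATP at 5 microM final.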
Pol eta inh – blocks human DNA polymerase eta activity; 1.2% of 390,000 active; Potency, µM (doses to about 114 µM), most hits filed as inhibitors; AID 588591; Q9Y253; recombinant Pol eta, fluorescent DNA replication assay
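Fluorescent replication assay: 50 nM final substrate added after a 15 min room-temperature compound preincubation with 10 nM enzyme. Signal taken at 0 min and again at 10 min.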
POLI inh – inhibitors of human DNA polymerase iota; Q9UNA4; Pol iota fluorescent replication assay, 10 min; Potency, µM (top dose mostly 115 µM), usual class: inhibitors; 1% of 390,000 active; AID 588590
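Pol iota at 10 nM preincubated 15 min with compounds at room temperature; reaction started with fluorescent substrate, 50 nM final. Fluorescence read kinetically at 0 and 10 min; buffer-only wells as negative control.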
POLK inh – inhibitors of human DNA polymerase kappa; Q9UBT6; purified Pol kappa, fluorescent DNA synthesis assay, 10 min; Potency, µM (titrated, usually from 107 µM), most hits filed as inhibitors; 0.53% of 400,000 active; AID 588579
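50 nM final substrate added after 15 min RT preincubation of 10 nM Pol kappa with compound; fluorescence read at 0 and 10 min.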
A number is an active result; . = inactive; ? = inconclusive; / = no result shown; ! = a repeat was not active. Unless noted, calls follow the shape of the dose curve; as a rule, active = well fitted curve in the direction sought with a large enough effect; inconclusive = small, poorly fitted or top-dose-only effect, or another doubt; inactive = no such curve, though single readings can be large; an effect the other way counts as inactive or inconclusive.

SMILES	Pol beta inh	FEN1 inhibitor	PI5P4K alpha inh	Pol eta inh	POLI inh	POLK inh
Cc1nn(C)cc1S(=O)(=O)N1CCCCC1C (stereo unspecified)	.	.	.	.	.	.
Cc1cc(NC(=O)C2CC=CCC2C(=O)O)no1 (stereo unspecified)	22µM	.	.	?	.	.
CC1(c2nnc(Cc3ccccc3)o2)CC(c2cccc([N+](=O)[O-])c2)=NO1 (stereo unspecified)	/	.	.	.	?	.
COCOCCn1cc(CN2CCS(=O)(=O)N(Cc3ccc(-c4ccc(Cl)c(Cl)c4)cc3)C(C)C2=O)nn1 (stereo unspecified)	/	/	.	.	/	/
O=C(O)C(Cc1ccc(Cl)cc1)NS(=O)(=O)c1ccc(Cl)cc1 (stereo unspecified)	.	.	.	.	.	.
CC(C)c1nn2c(=O)cc(COC(=O)c3ccc(NC(=O)C4CCCCC4)cc3)nc2s1	.	.	/	79µM	.	.
O=C(O)c1ccc2c(c1Nc1ccccc1)C(=O)c1ccccc1C2=O	.	?	-54	?	.	.
Nc1nc(-c2ccco2)c(-c2ccco2)s1	?	.	?	?	?	.
Cc1ccccc1Cc1c(C)nc2c(C(=O)NCc3ccco3)cnn2c1C	45µM	.	/	?	?	.
Cc1[nH]n(-c2ccccc2)c(=O)c1C(C[N+](=O)[O-])c1ccc(F)cc1 (stereo unspecified)	.	.	.	.	2.24µM	.
COc1ccc(-c2csc(C(C#N)=C(O)CSc3nccn3C)n2)cc1OC	/	.	.	45µM	14µM	.
O=c1cc(-c2ccco2)oc2c1ccc1ccccc12	18µM	.	.	?	.	.
Cc1c(C(=O)OC2CCCC2)[nH]c2c1C(=O)CC(c1ccco1)C2 (stereo unspecified)	?	.	?	?	?	?
O=C(Cc1ccccc1)NC1(O)C(=O)c2ccccc2C1=O	.	.	.	?	7.08µM	.
Cc1nc2nc(C)c(CCC(=O)NCCCN3CCN(c4cccc(Cl)c4)CC3)c(C)n2n1	.	.	.	.	32µM!	.
CCCOC1CCCN(Cc2nc(-c3ccc(C(=O)OC)cc3)no2)C1 (stereo unspecified)	.	.	.	.	.	.
CCCCCCCNC(=O)C1CC(=O)N(C)C(=Nc2ccc(OC)cc2)S1 (stereo unspecified)	.	.	.	.	.	.
CC(C)(C)c1ccc(OCCSc2nc3ccccc3n2CC(=O)O)cc1	.	.	.	.	.	.
O=C(O)CCc1ccc(-c2cccs2)n1CCc1ccccc1	.	.	.	.	.	.
Cc1nc2scc(-c3ccc(C(C)(C)C)cc3)c2c(=O)n1N	.	.	.	89.1µM	?	.
CCCCN1CCCCC1(C)C(=O)NCc1ccc2c(c1)OCO2 (stereo unspecified)	/	/	.	/	/	/
Cc1ccc(/C=C2\SC(=S)N(c3cccnc3)C2=O)o1	.	.	.	.	?	50µM
O=C(/C=C/c1ccc(Br)o1)OCc1nc2ccsc2c(=O)[nH]1	/	79µM	-67	0.79µM	10µM	10µM
Cc1ccc(S(=O)(=O)CCC(=O)Nc2cccc(C)c2)cc1	.	.	.	.	?	.
COc1ccc2cc(C(=O)CS(=O)(=O)c3ccccc3)c(=O)oc2c1	.	.	.	.	.	.
SMILES	Pol beta inh	FEN1 inhibitor	PI5P4K alpha inh	Pol eta inh	POLI inh	POLK inh
O=c1cc(-c2ccc(O)cc2)oc2c1ccc1ccccc12	/	.	.	56µM	.	.
CCc1ccccc1NC(=O)C1CCN(S(C)(=O)=O)CC1	/	.	.	.	.	.
CC(=O)c1c(C)[nH]c(C(=O)COc2ccc3ccc(=O)oc3c2)c1C	/	.	.	35µM	?	.
Cc1onc(-c2ccccc2)c1C(=O)N(CC(C)C)c1c(N)n(CC(C)C)c(=O)[nH]c1=O	/	.	.	.	.	.
NC1=NC(=O)/C(=C/c2cc(Br)c(O)c(Br)c2)S1	.	.	-89	.	?	.
Cc1cccc(C(=O)Nc2nc3c(s2)CCCC3)c1	.	.	/	.	.	.
N#Cc1c(-c2cccc(Cl)c2)[nH]c(=S)[nH]c1=O	.	.	-77	.	.	.
